Sampled rows, rich in hits. Any-hit rate of the full collection: about 6.2%.
HT1080 IDH1KD tx – kills HT-1080 cells with IDH1 knockdown; Potency, µM (doses to about 46.1 µM), inactives show top-dose activity, negative = toxicity, hits mostly cytotoxic; HT-1080 IDH1 knockdown viability, ATP luminescence, 48 h; 2% of 360,000 active;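 also: 0% = DMSO wells and -100% = cell-free medium wells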
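CellTiter-Glo luminescence after 48 h compound exposure at 37 degrees C of IDH1-knockdown HT-1080 cells in 5% FBS RPMI. %Activity scaled between DMSO wells and cell-free media wells, with curves fitted and assigned curve classes.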
ATXN2 expr inh – ATXN2 expression inhibition. HEK-293 ATXN2-luciferase reporter, luminescence, 24 h. Potency, µM (titrated, usually from 57 µM), without a hit: top-dose activity change, negative = inhibition, usual class: inhibitors. AID 1745845. 0.72% of 360,000 active; also: % is scaled to controls: 0 for no effect and ±100 for the full control effect; nearly all actives have a fitted effect of over 55% in size
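qHTS (up to 57 uM final) was run with 24 h compound exposure of reporter cells at 37 °C. Each well was multiplexed: SteadyGlo luminescence measured ATXN2-luciferase expression after a fluorogenic Gly-Phe-AFC viability readout (25 uM final).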
HT1080-NT tox – kills 2HG-producing HT-1080-NT fibrosarcoma cells; Potency, µM (doses to about 46.1 µM), for inactives: at the top dose activity, negative = less viability, actives largely listed as cytotoxic; 1.6% of 360,000 active; HT-1080-NT fibrosarcoma viability, CellTiter-Glo ATP luminescence, 48 h;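 also: NT is the 2HG producing partner of a matched IDH1 knockdown line; 0% = DMSO-treated cells and -100% = media-only wells without cells; nearly all actives have a fitted effect of over 55% in size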
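Compounds were tested in concentration-response format on HT-1080-NT cells for 48 hours at 37 degrees C. Cell viability came from CellTiter-Glo luminescence; curves were classified by r2, response magnitude and activity.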
KB-V1 cytotox – kills drug-selected multidrug resistant KB-V1 cells; KB-V1 MDR cells viability, CellTiter-Glo, 72 h; Potency, µM (highest dose often 46.1 µM), hits mostly cytotoxic; 3.4% of 400,000 active; also: % is scaled to controls: 0 for no effect and ±100 for the full control effect; nearly all actives have a fitted effect of over 60% in size
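qHTS viability screen in drug-selected KB-V1 MDR cells: 72 h compound treatment at 37 degrees C, ATP luminescence end point.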
S2 tox – viability counter-screen for ATXN expression inhibitors; S2 cells (HEK-293 line with an ATXN2-luciferase reporter) viability, CellTiter-Fluor protease fluorescence, 24 h; Potency, µM (series often up to 56.7 µM), most hits filed as cytotoxic; 0.49% of 400,000 active; AID 651635; also: nearly all actives have a fitted effect of over 40% in size
KB-3-1 cytotox – KB-3-1 parental cell cytotoxicity; Potency, µM (series often up to 46.1 µM), usual class: cytotoxic; AID 1347075; KB-3-1 viability, CellTiter-Glo ATP luminescence, 72 h; 1.4% of 400,000 active; also: % is scaled to controls: 0 for no effect and ±100 for the full control effect; nearly all actives have a fitted effect of over 60% in size
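Screening of KB-3-1 cells (DMEM, 10% FBS, phenol-red free) ran from lowest to highest compound concentration; after 72 h at 37 °C viability was read luminescently and curves fitted.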
Starred values were filed as active, the others as inactive; i = inactive; ? = inconclusive; nt = no result shown; [ ] = dose if it differs, or a comment. Calls follow the shape of the dose curve; as a rule, active = well fitted curve in the direction sought with a large enough effect; inconclusive = small, poorly fitted or top-dose-only effect, or another doubt; inactive = no such curve, though single readings can be large; an effect the other way counts as inactive or inconclusive. Potency is read from the fitted curve at half-maximal effect.

SMILES	HT1080 IDH1KD tx	ATXN2 expr inh	HT1080-NT tox	KB-V1 cytotox	S2 tox	KB-3-1 cytotox
CC(C)c1cc(C(=O)N2CCCC(CCC(=O)NCc3ccccc3F)C2)n(C)n1 (stereo not given)	-12%	-22%	-8%	9.2µM*	i	?
Nc1ccc(Oc2cccc(Oc3ccc(N)cc3)c2)cc1	-8%	1.8µM*	-17%	i	i	i
Cc1[nH]cnc1-c1ccc(Cl)cc1	nt	16%	nt	nt	i	nt
CN(C)c1ccc(/C=C/c2ccccn2)cc1	nt	nt	nt	i	nt	?
O=C(/C=C/c1c(F)c(F)c(F)c(F)c1F)Nc1cccc([S+](=O)([O-])Nc2ccccc2F)c1	nt	nt	nt	i	nt	i
CCOC(=O)COc1ccc([N+](=O)[O-])cc1-c1ccnc2cc(-c3ccc(Cl)cc3)nn12	nt	15%	nt	?	i	i
Cc1cnccc1CN(C)Cc1nc(Cc2ccccc2Cl)no1	-29%	1%	?	9.2µM*	i	21µM*
CCN(CC)S(=O)(=O)c1ccc(-c2nnc(SC)o2)cc1	5%	13%	15%	15µM*	i	i
Cc1ccc(S(=O)(=O)c2cn(C)c3cc(N4CCN(C)CC4)c(F)cc3c2=O)c(C)c1	?	?	21µM*	i	i	i
COc1ccc(-c2nnc(NC(=O)c3ccc(S(=O)(=O)N4CCc5ccccc5C4)cc3)o2)cc1	-19%	?	?	10µM*	?	?
Cc1c(C(=O)NC(C)(C)CO)sc2ncnc(NCCN(C)C)c12	nt	nt	nt	nt	i	nt
O=c1[nH]c(CCl)nc2cc(-c3ccc(F)cc3)sc12	7.3µM*	?	15µM*	?	i	?
Cc1ccc2nc3c(c(C(=O)O)c2c1)CCC3	2%[9.24 µM]	2%	1%	i	i	i
O=[N+]([O-])c1ccc(/C=C2\C=Cc3ccccc32)cc1	nt	nt	nt	i	nt	i
Cc1ccc(-n2cnc3cc(C(=O)NC4CCCCCC4)ccc32)cc1Cl	nt	-9%	nt	i	i	i
COc1cc(OC)c(N(C)C(=O)c2c(C)oc3ncnc(N4CCCCC4)c23)cc1Cl	nt	-6%	nt	i	i	i
COC1=C(C)C(=O)C2=C(C1=O)C1C3CC4=C(C(=O)C(OC)=C(C)C4=O)C(CNC(=O)C(C)=O)N3C(C#N)C(C2)N1C (stereo not given)	0.082µM*	?	18µM*	2.3µM*	0.15µM*	0.1µM*
CCCCC(=O)OCC(=O)C1(O)Cc2c(O)c3c(c(O)c2C(OC2CC(NC(=O)C(F)(F)F)C(O)C(C)O2)C1)C(=O)c1c(OC)cccc1C3=O (stereo not given)	8.2µM*	2.5µM*	23µM*	i	3.5µM*	?
COc1ccc(C=C(C(=O)c2ccccc2)c2ccccc2)cc1	-1%	4%	-31%	?	i	?
COc1cc2nc(N3CCNCC3)nc(N)c2cc1OC	2%	nt	0%	i	nt	?
O=C(Nc1ccc(Cl)cc1Cl)c1cnn2c1NC(=C1CC1)C=C2C(F)F	nt	nt	nt	i	nt	?
COc1ccccc1C1CC(=O)Nc2cc3c(cc21)OCCO3 (stereo not given)	1.8µM*	-17%	2.2µM*	5.8µM*	?	?
C=CCOC(=O)/C(=C/c1cccc2ccccc12)NC(=O)c1ccccc1	-1%	39%	6%	8.2µM*	i	i
S=C(NCc1ccc(Cl)cc1)NCc1ccccn1	3%	-2%	6%	i	i	i
CCN1CCc2c(sc(NC(=O)c3ccc(C(=O)c4ccccc4)cc3)c2C(N)=O)C1	?	-37%	21µM*	i	i	i
Cc1ccc(OCC(=O)Nc2ccc(S(=O)(=O)N(C)C3CCN(C)CC3)cc2)c(C)c1	-19%	?	-26%	i	?	i
Cc1cc(N2CCN(C(C(=O)NC3CCCC3)c3ccc(-c4ccccc4)cc3)CC2)c2ccccc2n1 (stereo not given)	-17%	nt	-27%	21µM*	nt	?

Compound activity (PubChem BioAssay)
